In test [1] the target is Calcium and integrin-binding protein 1 (Homo sapiens) (UniProt Q99828). Put plainly: Primary qHTS for Identification of Calcium Integrin Binding Protein 1 (CIB1) Competitor (AID 1508620).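 Note: GST tagged CIB1 binding a fluorescein labelled alphaIIb integrin peptide tracer; top concentration of the series differs between compounds; % is set by controls: 0 for no effect and ±100 for the full control effect.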 An outline of the steps:
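Fluorescence polarization competition: GST-tagged CIB1 (1 uM final) preincubated with compound 15 min at room temperature, then FITC-labelled alphaIIb peptide (100 nM final) added. After 15 min at room temperature, polarization read at Ex 480/Em 540.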
In general terms: Quantitative high-throughput screening tests each substance at several concentrations.

Test [2] can be described thus: Primary qHTS for inhibitors of nuclear receptor binding SET domain protein 2 (NSD2) in an isogenic RCH-ACV NSD2 p.E1099K mutant (9B) (AID 1645876). For activity change, negative = viability loss: % is set by controls: 0 for no effect and ±100 for the full control effect. Note: nearly all actives have a fitted effect of over 70% in size. Note: potency is the fitted concentration of half-maximal effect.
For test [3], the target named is Cytochrome P450 2D6 (Homo sapiens) (UniProt P10635). Put plainly: Cytochrome P450 family 2 subfamily D member 6 (CYP2D6) small molecule antagonists: luciferase biochemical (cell-free) qHTS assay (AID 1645840; active = well fitted curve in the direction sought with a large enough effect in the repeat runs; an effect the other way counts as inactive or inconclusive; note: nearly all actives have a fitted effect of over 55% in size; note: potency is the fitted concentration of half-maximal effect). An outline of the steps:
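P450-Glo luminescent screen: recombinant CYP2D6 enzyme–proluciferin substrate mix preincubated with compound 10 min at room temperature, then NADPH regeneration added for 1 h at room temperature. Detection reagent added for 20 min; luciferin light read as relative luminescence units.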

For test [4], the target named is Cytochrome P450 2C9 (Homo sapiens) (UniProt P11712). The test is described as follows: Cytochrome P450 family 2 subfamily C member 9 (CYP2C9) small molecule antagonists: luciferase biochemical (cell-free) qHTS assay (AID 1645842; active = well fitted curve in the direction sought with a large enough effect in the repeat runs; an effect the other way counts as inactive or inconclusive; note: potency is the fitted concentration of half-maximal effect; nearly all actives have a fitted effect of over 55% in size). An outline of the steps: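 Luminescence, after 20 min with luciferin detection reagent, reflected CYP2C9 turnover during a 1 h NADPH-driven reaction at 37C. Enzyme-substrate mix contained 0.4% bovine serum albumin and was preincubated with compound 10 min at room temperature.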

Test [5] addresses N-terminal Xaa-Pro-Lys N-methyltransferase 1 (Homo sapiens) (UniProt Q9BV86). The test is described as follows: Confirmatory qHTS for Inhibitors of N-terminal methyltransferase 1 (NTMT1): MTaseGlo Assay (AID 1645874). Note: potency is the fitted concentration of half-maximal effect; nearly all actives have a fitted effect of over 65% in size. An outline of the steps: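 NTMT1 (125 nM) preincubated 15 min with compound and 100 uM SAM, then 1 uM SPKRIA peptide added for 30 min at room temperature. SAH detected by MTase-Glo luminescence; normalized to no-enzyme and DMSO controls, fitted to 4-parameter Hill.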

Values joined by “and” are separate entries in the source; they are usually repeats but may differ in a detail not shown here. Identical values can stand only once. Results filed as inconclusive are left out. Values without a mark were called inactive. Active and inactive are the calls of the source. Unless noted, calls come from the whole dose curve; as a rule, active = well fitted curve in the direction sought with a large enough effect; inconclusive = small, poorly fitted or top-dose-only effect, or another doubt; inactive = no such curve, though single readings can be large; an effect the other way counts as inactive or inconclusive.

Calcium and integrin-binding protein 1 (Homo sapiens), sequence (Q99828 whole entry, looked up): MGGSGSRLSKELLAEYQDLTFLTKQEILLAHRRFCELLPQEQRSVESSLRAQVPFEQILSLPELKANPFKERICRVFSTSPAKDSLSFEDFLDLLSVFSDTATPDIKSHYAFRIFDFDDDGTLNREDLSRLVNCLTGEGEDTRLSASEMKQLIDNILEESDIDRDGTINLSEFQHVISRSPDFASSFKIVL
Cytochrome P450 2C9 (Homo sapiens), sequence (P11712 whole entry, looked up): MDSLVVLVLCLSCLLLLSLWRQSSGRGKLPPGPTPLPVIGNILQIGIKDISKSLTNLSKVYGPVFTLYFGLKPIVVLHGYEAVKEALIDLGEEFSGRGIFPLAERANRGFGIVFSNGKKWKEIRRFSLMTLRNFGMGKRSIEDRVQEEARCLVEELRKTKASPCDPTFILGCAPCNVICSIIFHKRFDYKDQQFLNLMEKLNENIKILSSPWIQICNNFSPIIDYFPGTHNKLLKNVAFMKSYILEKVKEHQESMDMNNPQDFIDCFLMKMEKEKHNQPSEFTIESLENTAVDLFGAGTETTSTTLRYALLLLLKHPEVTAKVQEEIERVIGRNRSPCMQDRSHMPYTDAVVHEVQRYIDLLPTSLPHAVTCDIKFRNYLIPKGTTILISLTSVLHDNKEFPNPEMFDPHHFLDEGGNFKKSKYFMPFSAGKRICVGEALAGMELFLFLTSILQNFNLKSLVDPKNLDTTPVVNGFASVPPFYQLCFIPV
Cytochrome P450 2D6 (Homo sapiens), sequence (P10635 whole entry, looked up): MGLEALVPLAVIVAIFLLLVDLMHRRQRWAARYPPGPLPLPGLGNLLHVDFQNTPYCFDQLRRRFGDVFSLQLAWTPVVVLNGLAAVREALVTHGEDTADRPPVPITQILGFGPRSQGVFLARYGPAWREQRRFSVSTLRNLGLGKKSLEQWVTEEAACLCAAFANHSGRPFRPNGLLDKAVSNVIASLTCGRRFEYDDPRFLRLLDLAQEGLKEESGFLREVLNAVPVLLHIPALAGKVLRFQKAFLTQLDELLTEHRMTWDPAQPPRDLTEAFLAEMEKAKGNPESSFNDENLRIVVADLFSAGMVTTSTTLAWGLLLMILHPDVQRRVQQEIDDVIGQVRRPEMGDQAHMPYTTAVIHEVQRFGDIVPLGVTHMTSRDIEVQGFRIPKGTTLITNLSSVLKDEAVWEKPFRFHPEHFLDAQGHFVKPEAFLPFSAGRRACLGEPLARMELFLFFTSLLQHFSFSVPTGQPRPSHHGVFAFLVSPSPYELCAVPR
N-terminal Xaa-Pro-Lys N-methyltransferase 1 (Homo sapiens), sequence (Q9BV86 whole entry, looked up): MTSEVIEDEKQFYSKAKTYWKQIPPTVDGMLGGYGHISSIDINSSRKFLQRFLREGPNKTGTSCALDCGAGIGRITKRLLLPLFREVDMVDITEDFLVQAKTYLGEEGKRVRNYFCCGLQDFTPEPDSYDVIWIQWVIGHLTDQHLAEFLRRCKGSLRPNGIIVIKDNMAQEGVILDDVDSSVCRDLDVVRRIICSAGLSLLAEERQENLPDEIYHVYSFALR

Take `O=C(O)c1cn(C2CC2)c2cc(N3C[C@@H]4C[C@H]3CN4)c(F)cc2c1=O`: the Potency result in test [1] and in test [2] was “inactive” in each case. As to `CC1OC2OC(=O)C3(C)CC4=C(CO)C5=C(CC(=O)C4(C)C(C1=O)C23)C(C)(C)OC(=O)C5` (stereo not drawn), the Potency result in test [1] and in test [2] was “inactive” in each case. For the compound `C=CC/C=C\C/C=C\CCCCCCCc1cccc(O)c1C(=O)O`, in test [2], the Potency entry is “inactive”.

Turning to `CC(=O)OC1C[C@@]2(C)[C@@H](CC[C@@H](C)[C@]23Cc2c(O)cc4c(c2O3)CNC4=O)C(C)(C)[C@@H]1O` (stereo partly drawn), the Potency result in test [1] and in test [2] was “inactive” each time. With `CC1(C)C=CN2C(=O)C3=CCCN3C(=O)[C@@H]2C[C@@]12Nc1ccccc1C2=O`, the Potency entry in test [2] was “inactive”.

On to `C/C(=C\CCC1(C)C2CCC(C2)C1(C)O)C(=O)O` (stereo not drawn), for which the Potency entry in test [1] and in test [2] was “inactive” in each case. Turning to `CC1(C)CCC[C@]2(C)[C@H]3CC(=O)O[C@]3(C)CC[C@@H]12`, the Potency entry in test [1] and in test [2] was “inactive” each time.

In the case of `Cc1cccc(C)c1-n1c(=O)c2cnc(Nc3ccc(N4CCN(C)CC4)cc3)nc2n2c3ccccc3nc12`, the Potency entry in test [3] was “inactive”. For the same compound, the results for the Potency in test [4] and in test [2] were 8.49 µM (active) and 0.205 µM (active), respectively. Consider `O=C(O)/C=C/c1ccc(-c2ccc(O)c(C34CC5CC(CC(C5)C3)C4)c2)cc1`, for which, in test [2], the Potency was 0.325 µM (active). The same measure, in the same setting: then `CCc1c(-c2ccccc2)c(-c2ccccc2)nn1-c1ccccc1-c1cccc(OCC(=O)O)c1`, with “inactive”. In the case of `C[C@@H]1CCC/C=C/[C@H]2CC(=O)C[C@@H]2[C@@H](O)/C=C/C(=O)O1`, the Potency entry in test [1] and in test [2] was “inactive” each time. Turning to `C[C@@H]1C[C@@H]2O[C@H]2/C=C\C=C\C(=O)Cc2c(Cl)c(O)cc(O)c2C(=O)O1`, the Potency entry in test [1] is “inactive”. For the same compound, the Potency in test [2] was 1.01 µM (active).

Take `CC1CC(O)C2(OC1=O)OC1C(O)C3C4CCC5CC(OC6OC(CO)C(O)C(O)C6OC6OC(C)C(O)C(O)C6O)CCC5(C)C4CCC3(C)C1C2C` (stereo not drawn): the Potency entry in test [1] and in test [2] was “inactive” in each case. With `Nc1nccn2c(C3CCC(C(=O)O)CC3)nc(-c3cc4cccc(Cl)c4[nH]3)c12` (stereo not drawn), the Potency result in test [3] is “inactive”. Also, the Potency in test [2] is 1.29 µM (active) and 3.72 µM (active). For the compound `CC(C)(O[C@@H]1O[C@H](CO)[C@@H](O)[C@H](O)[C@H]1O)C(OC(=O)/C=C\c1ccc(O)cc1)C(=O)OCc1ccc(O[C@@H]2O[C@H](CO)[C@@H](O)[C@H](O)[C@H]2O)cc1` (stereo partly drawn), the Potency entry in test [1] and in test [2] was “inactive” each time.

For `O=C1OCc2cc3cccc(O[C@@H]4O[C@H](CO)[C@@H](O)[C@H](O)[C@H]4O)c3c(O)c21`, the Potency entry in test [2] was “inactive”. Turning to `CC(C)CC(=O)O[C@@H]1OC=C(CO[C@@H]2O[C@H](CO)[C@@H](O)[C@H](O)[C@H]2O)[C@H]2[C@@H]3O[C@H]3[C@@](O)(CO)[C@@H]12`, the Potency entry in test [1] and in test [2] was “inactive” in each case. In the case of `COC(=O)C12C(=O)C(C)=C(O)C1(C)C(C)=CC1C3(CO)CCC(O)C(C)(C)C3CCC12C` (stereo not drawn), the Potency result in test [1] and in test [2] was “inactive” in each case. Consider `COc1cc(N2CCC(N3CCN(C)CC3)CC2)ccc1Nc1ncc(Cl)c(-c2c[nH]c3ccccc23)n1`, for which the Potency in test [4] was 19 µM (active); in test [5] it was 55.5 µM (active); in test [2] it was 1.15 µM (active). Consider `C=C1CN(Cc2ccc(C(=O)Nc3ccccc3N)cc2)C(=O)c2ccccc21`, for which, in test [1], the Potency entry is “inactive”. Also, the Potency in test [2] is 0.23 µM (active).

Turning to `CC1OC(OC2C(OC3C(O[C@H]4CC[C@@]5(C)C(CC[C@]6(C)C5C(=O)C=C5C7CC(C)(C)CC(O)[C@]7(C)CC[C@]56C)C4(C)C)OC(C(=O)O)C(O)C3O)OCC(O)C2O)C(O)C(O)C1O` (stereo partly drawn), the Potency entry in test [1] is “inactive”. In addition, the activity change, negative = viability loss in test [2] was -6.05% [at 9.23 µM].

In the case of `CC1(C)CCC2(C(=O)OC3OC(CO)C(O)C(O)C3O)CCC3(C)C(=CCC4C5(C)CCC(O)C(C)(C(=O)O)C5CCC43C)C2C1O` (stereo not drawn), the Potency result in test [1] and in test [2] was “inactive” throughout.

On to `Cc1cc(-c2cc(O)ccc2Cl)cc2nnc(Nc3ccc(OCCN4CCCC4)cc3)nc12`, for which the Potency is 16.9 µM (active) in test [3], 12 µM (active) in test [4] and 3.25 µM (active) in test [2]. Consider `CC1=C(C)C(=O)OC(C(C)C2CCC3C4C5OC5C5(O)CC(OC6OC(CO)C(OC7OC(C)C(O)C(O)C7O)C(O)C6O)CC(O)C5(C)C4CCC23C)C1` (stereo not drawn), for which the Potency entry in test [1] and in test [2] was “inactive” in each case. `CCC1C(=O)OC23C=C[C@@H]4C(C(=O)O)=CO[C@H](O[C@@H]12)[C@@H]43` (stereo partly drawn): in test [1], the Potency result is “inactive”. Besides, in test [2], the Potency was 25.8 µM (active).
